Source: PubChem (several laboratories)
In the library only some 2.7% were active in any assay of this set; here they are far more common.
14-3-3 Bad PPI – disrupts binding of bovine 14-3-3 zeta to phospho-Bad peptide. TR-FRET 14-3-3zeta/Dy647-pBad peptide displacement, 1 h. inhibition, % at 21.7 µM. 220,000 tested, 0.71% active;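 active = inhibition above about 70%, limit read from the data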
Bim-Mcl-1 – inhibitors of Bim-Mcl-1 interaction, human. Q07820. Bead-based flow cytometry, Bim peptide-Mcl-1 binding. inhibition, % at 10 µM. 190,000 tested, 0.1% active. AID 1009; in the data active = inhibition above about 40%
Mcl1 Noxa PPI – Mcl-1/Noxa interaction inhibition | TR-FRET Mcl-1/Noxa peptide binding, 2 h | Q07820 | inhibition, % at 21.7 µM | 220,000 tested, 1.5% active;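 active = compounds that cut the protein-peptide binding signal by more than 50% relative to plate controls in a single-dose test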;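 note: His-tagged Mcl-1 with rhodamine Noxa BH3 peptide and terbium anti-His antibody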
eIF4E-4G inh – eIF4E/eIF4G interaction inhibition in translation initiation; inhibition, % at 21.7 µM; AID 782; P63073+Q04637; 220,000 tested, 0.37% active; TR-FRET eIF4E-eIF4GI(517-606) binding, 2 h;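 active = inhibition above about 30%, limit read from the data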
Mcl1 Bid PPI – disrupts binding of human Mcl-1 to Bid peptide | TR-FRET Mcl-1/Bid-Dy647 peptide binding, 1536-well | 220,000 tested, 0.97% active | inhibition, % at 21.7 µM;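 active = compounds that cut the binding signal by more than half at the single screening dose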;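 note: His-tagged Mcl-1 with europium anti-His antibody binding Bid BH3 peptide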
Pf gametocyte – P. falciparum stage V gametocyte viability inhibition; inhibition, % at 10.9 µM; P. falciparum stage V gametocytes, ATP luminescence, 24 h; 150,000 tested, 0.065% active; AID 743093;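 active = inhibition above the mean plus 3 SD of compounds within the control limits, set per campaign, cut at about 38% in these data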
A number is an active result; [ ] = remark or other dose.

Results for CCOC(=O)C(C)On1c(-c2ccccc2)nc2ccc([N+](=O)[O-])cc21 (configuration not stated) ?
14-3-3 Bad PPI: inactive; Bim-Mcl-1: inactive; Mcl1 Noxa PPI: inactive; eIF4E-4G inh: inactive; Mcl1 Bid PPI: inactive

Results for C=CS(=O)(=O)c1sc(Cl)c(N2CCOCC2)c1[N+](=O)[O-] ?
14-3-3 Bad PPI: inactive; Bim-Mcl-1: inactive; Mcl1 Noxa PPI: 67; eIF4E-4G inh: inactive; Mcl1 Bid PPI: 69; Pf gametocyte: inactive

What do the screens show for `Cc1nn(Cc2ccccc2)c(C)c1C(=O)Nc1ccc(N2CCOCC2)cc1`?
14-3-3 Bad PPI: inactive; Bim-Mcl-1: inactive; Mcl1 Noxa PPI: inactive; eIF4E-4G inh: inactive; Mcl1 Bid PPI: inactive; Pf gametocyte: inactive

Results for Cc1ccc(NC(=O)c2c3c(nc4ccccc24)CCC3)cc1S(=O)(=O)N(C)C ?
14-3-3 Bad PPI: inactive; Bim-Mcl-1: inactive; Mcl1 Noxa PPI: inactive; eIF4E-4G inh: inactive; Mcl1 Bid PPI: inactive; Pf gametocyte: inactive

Results for Nc1ccc(SC(F)(F)F)cc1 ?
14-3-3 Bad PPI: inactive; Bim-Mcl-1: inactive; Mcl1 Noxa PPI: inactive; eIF4E-4G inh: inactive; Mcl1 Bid PPI: inactive

What do the screens show for `CC1(C)CC2(CCO1)OC(=O)CC2C(=O)Nc1ccccc1Cl` (configuration not stated)?
14-3-3 Bad PPI: inactive; Bim-Mcl-1: inactive; Mcl1 Noxa PPI: inactive; eIF4E-4G inh: inactive; Mcl1 Bid PPI: inactive; Pf gametocyte: inactive

What do the screens show for `O=C(O)c1ccc(N/N=C/c2ccc(-c3cc(Cl)ccc3Cl)o2)cc1`?
14-3-3 Bad PPI: inactive; Mcl1 Noxa PPI: 110.6; eIF4E-4G inh: inactive; Mcl1 Bid PPI: 61.7; Pf gametocyte: inactive

Results for C=CCn1c(SCc2cccc(OC)c2)nnc1-c1ccncc1 ?
Pf gametocyte: inactive

What do the screens show for `Fc1cccc(Cl)c1CNc1ccc(N2CCCC2)cc1`?
14-3-3 Bad PPI: inactive; Bim-Mcl-1: inactive; Mcl1 Noxa PPI: 72; eIF4E-4G inh: 35; Mcl1 Bid PPI: inactive; Pf gametocyte: inactive

Results for CC(C)n1c(=S)[nH]c2c1c(=O)[nH]c(=O)n2C ?
14-3-3 Bad PPI: inactive; Bim-Mcl-1: inactive; Mcl1 Noxa PPI: 54; eIF4E-4G inh: inactive; Mcl1 Bid PPI: inactive; Pf gametocyte: inactive

What do the screens show for `Cc1ccc(-n2c(C)cc(/C=N/Nc3ccc([N+](=O)[O-])cn3)c2C)cc1`?
14-3-3 Bad PPI: inactive; Bim-Mcl-1: inactive; Mcl1 Noxa PPI: inactive; eIF4E-4G inh: 34.7[fluorescence artefact?]; Mcl1 Bid PPI: inactive

How did O=C(O)c1cccc(S(=O)(=O)N2CCSCC2)c1 do in these assays?
14-3-3 Bad PPI: 77; Bim-Mcl-1: inactive; Mcl1 Noxa PPI: inactive; eIF4E-4G inh: inactive; Mcl1 Bid PPI: inactive; Pf gametocyte: inactive

What do the screens show for `Cc1ccc(C(=O)CSc2nnc(CNc3ccc(F)cc3)o2)cc1`?
14-3-3 Bad PPI: inactive; Bim-Mcl-1: inactive; Mcl1 Noxa PPI: inactive; eIF4E-4G inh: inactive; Mcl1 Bid PPI: inactive; Pf gametocyte: inactive

What do the screens show for `O=C(O)C[C@@H]1C(=O)O[C@@H]2C(COC(=O)c3cc(O)c(O)c(O)c3)O[C@@H](OC(=O)c3cc(O)c(O)c(O)c3)[C@@H](OC(=O)c3cc(O)c(O)c4c3[C@H]1[C@H](O)C(=O)O4)[C@H]2OC(=O)c1cc(O)c(O)c(O)c1` (some centres not stated)?
14-3-3 Bad PPI: 81; Mcl1 Noxa PPI: 100; eIF4E-4G inh: 38; Mcl1 Bid PPI: 76

Results for Cn1c(=O)n(C)c2cc(S(=O)(=O)O)ccc21 ?
14-3-3 Bad PPI: 73.9; Bim-Mcl-1: inactive; Mcl1 Noxa PPI: inactive; eIF4E-4G inh: inactive; Mcl1 Bid PPI: inactive

How did CC(OC(=O)C1CC1)C(=O)Nc1ccc([N+](=O)[O-])cc1Cl (configuration not stated) do in these assays?
14-3-3 Bad PPI: inactive; Bim-Mcl-1: inactive; Mcl1 Noxa PPI: inactive; eIF4E-4G inh: inactive; Mcl1 Bid PPI: inactive; Pf gametocyte: inactive

Results for O=C(NNC(=O)c1ccccc1Cl)c1ccccc1Cl ?
14-3-3 Bad PPI: inactive; Mcl1 Noxa PPI: inactive; eIF4E-4G inh: inactive; Mcl1 Bid PPI: 95; Pf gametocyte: inactive

How did CC(C)N1CCc2c(sc(NC(=S)NC(=O)c3ccccc3)c2C#N)C1 do in these assays?
14-3-3 Bad PPI: inactive; Bim-Mcl-1: inactive; Mcl1 Noxa PPI: inactive; eIF4E-4G inh: inactive; Mcl1 Bid PPI: inactive; Pf gametocyte: inactive

What do the screens show for `COc1cc2[nH]c(=O)c(C(=O)NCCCN3CCOCC3)c(O)c2cc1OC`?
14-3-3 Bad PPI: inactive; Bim-Mcl-1: inactive; Mcl1 Noxa PPI: 68; eIF4E-4G inh: inactive; Mcl1 Bid PPI: inactive; Pf gametocyte: inactive

Results for CC(C)CC(=O)NNC(=O)C(C)C ?
14-3-3 Bad PPI: inactive; Bim-Mcl-1: inactive; Mcl1 Noxa PPI: inactive; eIF4E-4G inh: inactive; Mcl1 Bid PPI: inactive; Pf gametocyte: inactive

What do the screens show for `O=C(c1ccccc1)c1nn(-c2ccc(Cl)cc2)c(=O)cc1C(F)(F)F`?
14-3-3 Bad PPI: inactive; Bim-Mcl-1: inactive; Mcl1 Noxa PPI: inactive; eIF4E-4G inh: inactive; Mcl1 Bid PPI: inactive; Pf gametocyte: inactive

What do the screens show for `COC(=O)c1ccc(NC(=O)Cn2nnc(-c3cccs3)n2)cc1`?
14-3-3 Bad PPI: inactive; Bim-Mcl-1: inactive; Mcl1 Noxa PPI: inactive; eIF4E-4G inh: inactive; Mcl1 Bid PPI: inactive; Pf gametocyte: inactive

How did CN(C)c1ccc(-c2n[nH]c(=S)n2-c2ccccc2)cc1 do in these assays?
14-3-3 Bad PPI: inactive; Bim-Mcl-1: inactive; Mcl1 Noxa PPI: 51; eIF4E-4G inh: inactive; Mcl1 Bid PPI: inactive

Results for CC1CCCN(C(=O)c2cccc(S(=O)(=O)Nc3cc(C(F)(F)F)ccc3Cl)c2)C1 (configuration not stated) ?
14-3-3 Bad PPI: 90; Bim-Mcl-1: inactive; Mcl1 Noxa PPI: inactive; eIF4E-4G inh: inactive; Mcl1 Bid PPI: inactive

Results for CCCCC1C(=O)N(c2ccccc2)N(c2ccccc2)C1=O ?
14-3-3 Bad PPI: inactive; Bim-Mcl-1: inactive; Mcl1 Noxa PPI: inactive; eIF4E-4G inh: inactive; Mcl1 Bid PPI: 56

What do the screens show for `COc1ccc2oc(=O)c(/C(C)=N/Nc3nc(-c4cc(C)ccc4C)cs3)cc2c1`?
14-3-3 Bad PPI: inactive; Bim-Mcl-1: inactive; Mcl1 Noxa PPI: inactive; eIF4E-4G inh: inactive; Mcl1 Bid PPI: inactive

How did CCN1CCN(c2cc(C)c3cc(NC(=O)c4ccc(Br)o4)ccc3n2)CC1 do in these assays?
14-3-3 Bad PPI: inactive; Bim-Mcl-1: inactive; Mcl1 Noxa PPI: inactive; eIF4E-4G inh: inactive; Mcl1 Bid PPI: inactive; Pf gametocyte: inactive

How did Cn1c(=O)c2cc(S(=O)(=O)Nc3cc(C(=O)O)cc(C(=O)O)c3)ccc2n(C)c1=O do in these assays?
14-3-3 Bad PPI: inactive; Bim-Mcl-1: 46.0; Mcl1 Noxa PPI: inactive; eIF4E-4G inh: inactive; Mcl1 Bid PPI: inactive; Pf gametocyte: inactive

Results for CC(/C=C/C=C/c1ccccc1)=N/NC(=O)CNc1ccc(C)cc1 ?
14-3-3 Bad PPI: inactive; Bim-Mcl-1: inactive; Mcl1 Noxa PPI: inactive; eIF4E-4G inh: inactive; Mcl1 Bid PPI: inactive; Pf gametocyte: inactive

What do the screens show for `c1ccc2c(N3CCOCC3)nc(N3CCOCC3)nc2c1`?
14-3-3 Bad PPI: inactive; Bim-Mcl-1: inactive; Mcl1 Noxa PPI: 51; eIF4E-4G inh: inactive; Mcl1 Bid PPI: 66

How did CN(C)c1ccc(/C=N/n2c(-c3cccnc3)n[nH]c2=S)cc1 do in these assays?
14-3-3 Bad PPI: inactive; Bim-Mcl-1: inactive; Mcl1 Noxa PPI: 56; eIF4E-4G inh: inactive; Mcl1 Bid PPI: inactive; Pf gametocyte: inactive

What do the screens show for `CCOC(=O)N1CCC(N2Cc3cccc(C(=O)N4CCN(c5cccc(Cl)c5)CC4)c3C2=O)CC1`?
14-3-3 Bad PPI: inactive; Bim-Mcl-1: inactive; Mcl1 Noxa PPI: inactive; eIF4E-4G inh: inactive; Mcl1 Bid PPI: inactive
